# Test results taken from PubChem BioAssay (Tox21).
# Records with an inconclusive call do not appear. Entries that show only a call come without a potency. Activity calls are given as the source filed them. Unless noted, calls follow the shape of the dose curve; as a rule, active = well fitted curve in the direction sought with a large enough effect in the repeat runs; inconclusive = weak or mixed curves; inactive = no such curve, though single readings can be large; an effect the other way counts as inactive or inconclusive.
# Experiments:
# [1] = qHTS assay for small molecules that induce genotoxicity in human embryonic kidney cells expressing luciferase-tagged ATAD5 (AID 651632); also: nearly all actives have a fitted effect of over 15% in size; also: potency is read from the fitted curve at half-maximal effect
# Summary of the method: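 Increased luciferase signal from ATAD5-tagged reporter cells indicates DNA-damage-driven ATAD5 induction. HEK293T cells are treated for 16 hr at 37C before detection with Amplite.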
# [2] = qHTS assay for small molecule agonists of the p53 signaling pathway - cell viability (AID 651633; calls by dose curve; also: nearly all actives have a fitted effect of over 30% in size; also: potency is read from the fitted curve at half-maximal effect)
# Summary of the method: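 p53RE-bla cells, seeded at 4,000 per well and rested 5 h at 37 C/5% CO2, received compounds in DMSO for 16 h at 37 C. CellTiter-Glo was then added, and luminescence was read after 30 min at room temperature to gauge cytotoxicity.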
# [3] = qHTS assay for small molecules that induce genotoxicity in human embryonic kidney cells expressing luciferase-tagged ATAD5 - cell viability (AID 651634; calls by dose curve; also: nearly all actives have a fitted effect of over 25% in size; also: potency is read from the fitted curve at half-maximal effect)
# Summary of the method: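 Cytotoxicity counterscreen in HEK293T cells bearing an ATAD5-luciferase reporter: live-cell protease activity measured by CellTiter-Fluor fluorescence after 15.5 hr compound exposure.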
# [4] = qHTS assay for small molecule disruptors of the mitochondrial membrane potential - cell viability (AID 720634; calls by dose curve; also: nearly all actives have a fitted effect of over 20% in size; also: potency is read from the fitted curve at half-maximal effect)
# Summary of the method: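 After overnight attachment at 37 C, HepG2 cells received compound or DMSO vehicle for 1 hr. Viability is then taken from ATP-driven luminescence following a 30 min room-temperature CellTiter-Glo step.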
# [5] = qHTS assay to test for compound auto fluorescence at 590 nm (red) in HepG2 cells (AID 720674)
# Summary of the method: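 Intrinsic compound fluorescence in the red window (Ex/Em 540/590 nm) is measured in attached HepG2 cells exposed for 1 hr, DMSO vehicle as baseline, benchmarked to Rose Bengal sodium.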
# [6] = qHTS assay to test for compound auto fluorescence at 460 nm (blue) in HEK293 cells (AID 720678)
# Summary of the method: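 Cells were seeded and left to adhere for 4-5 hr at 37C. Compounds were then pin-transferred. After an overnight incubation at 37C under 5% CO2, intrinsic fluorescence at 405/460 nm was measured and referenced to triamterene.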
# [7] = qHTS assay to test for compound auto fluorescence at 590 nm (red) in HEK293 cells (AID 720679)
# Summary of the method: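 Each well held 2,000 HEK293 cells in medium containing 10% dialyzed FBS. Following 4-5 hr attachment at 37C, 23 nL test compound or DMSO was added; plates sat overnight, and red fluorescence (540/590nm) was recorded.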
# [8] = qHTS assay to test for compound auto fluorescence at 535 nm (green) in HepG2 cells (AID 720675)
# [9] = qHTS assay for small molecule disruptors of the mitochondrial membrane potential (AID 720635); also: potency is read from the fitted curve at half-maximal effect
# Summary of the method: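 HepG2 cells (2,000/well) attached overnight at 37C, then took compound for 1 hr at 37C, 5% CO2. Mito-MPS dye was added for 30 min; fluorescence was read at 490/535 nm (monomers) and 540/590 nm (aggregates).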
SMILES,Potency [1],Potency [2],Potency [3],Potency [4],"fluorescence, relative to Rose Bengal [5]","fluorescence, % of triamterene [6]","fluorescence, % of fluorescent control [7]",outcome [8],Potency [6],outcome [7],Potency [9],outcome [5],"fluorescence, % of fluorescein control [8]"
CN(C(=O)CN(CCO)CC(=O)N(C)C(C)(C)Cc1ccccc1)C(C)(C)Cc1ccccc1,inactive,inactive,inactive,inactive,-0.825% [at 18.6 µM] (inactive),0.252% [at 18.6 µM] (inactive),0.0938% [at 18.6 µM] (inactive),,,,,,
CN(C)CCN1C(=O)c2ccccc2N(C)c2ccccc21,inactive,inactive,inactive,inactive,,,,inactive,inactive,inactive,,,
CCOC(=O)c1ccc(C#Cc2ccc3c(c2)C(C)(C)CCS3)nc1,inactive,inactive,inactive,,,,,inactive,,inactive,29.8 µM (active),inactive,
Cc1cccc(O)c1N,inactive,inactive,,inactive,,,,inactive,inactive,inactive,,inactive,
CC(C)c1nc(CN(C)C(=O)N[C@H](C(=O)N[C@@H](Cc2ccccc2)C[C@H](O)[C@H](Cc2ccccc2)NC(=O)OCc2cncs2)C(C)C)cs1,inactive,inactive,inactive,inactive,,,,inactive,inactive,inactive,,inactive,
Oc1ccc(Cl)c2cccnc12,inactive,inactive,,,,,,inactive,inactive,inactive,11.9 µM (active),inactive,
CC1(CN2CCC(n3c(=O)[nH]c4ccccc43)CC2)OCc2ccccc2-n2cccc21 (stereo not given),inactive,29.8 µM (active),,inactive,,,,inactive,inactive,inactive,29.8 µM (active),,
C=C/C(C)=C/C/C=C(\C)CCC=C(C)C,inactive,inactive,inactive,inactive,,,,inactive,inactive,inactive,,inactive,
C[C@@]12CCC[C@H]1[C@@H]1CC[C@H]3C[C@@H](O)CC[C@]3(C)[C@H]1CC2,inactive,inactive,inactive,,,,,,inactive,inactive,inactive,inactive,
O=C(O)c1cccc(-c2noc(-c3ccccc3F)n2)c1,0.0237 µM (active),29.8 µM (active),inactive,,,,,inactive,inactive,inactive,inactive,inactive,
C=C1CCC2CC1C2(C)C (stereo not given),inactive,inactive,inactive,,,,,inactive,inactive,inactive,,inactive,
C[C@@H](CN(C)C)CN1c2ccccc2Sc2ccccc21,inactive,inactive,,inactive,0.322% [at 18.6 µM] (inactive),-0.151% [at 18.6 µM] (inactive),-0.0905% [at 18.6 µM] (inactive),,,,,,0.0297% [at 18.6 µM] (inactive)
COc1cc(C(=O)NC2CCN(C)CC2)ccc1Nc1ncc2c(n1)N(C1CCCC1)CC(F)(F)C(=O)N2C,1.58 µM (active),44.5 µM (active),79.1 µM (active),,,,,,inactive,inactive,44.5 µM (active),inactive,
Nc1cccc2c1CN(C1CCC(=O)NC1=O)C2=O (stereo not given),inactive,inactive,inactive,,,,,inactive,inactive,inactive,inactive,inactive,
CCCCCC#CC(=O)OC,inactive,inactive,,inactive,,,,inactive,inactive,inactive,inactive,,
CCc1ccccc1,inactive,inactive,,inactive,,,,inactive,inactive,inactive,inactive,inactive,
CN1CCCC(n2nc(Cc3ccc(Cl)cc3)c3ccccc3c2=O)CC1 (stereo not given),inactive,inactive,,inactive,,,,inactive,inactive,inactive,,,
CCOc1ccc(Cc2nccc3cc(OCC)c(OCC)cc23)cc1OCC,inactive,inactive,,inactive,0.4% [at 18.6 µM] (inactive),-0.0249% [at 18.6 µM] (inactive),0.0124% [at 18.6 µM] (inactive),,,,,,
O=C(/C=C/c1ccccc1)OCCc1ccccc1,,inactive,inactive,,,,,inactive,inactive,inactive,,inactive,

SMILES,Potency [1],Potency [2],Potency [3],Potency [4],"fluorescence, relative to Rose Bengal [5]","fluorescence, % of triamterene [6]","fluorescence, % of fluorescent control [7]",outcome [8],Potency [6],outcome [7],Potency [9],outcome [5],"fluorescence, % of fluorescein control [8]"
C[C@@H]1CN(CCCn2c3ccccc3c3ccccc32)C[C@H](C)N1,inactive,,,inactive,,,,inactive,inactive,inactive,,inactive,
CN1CC(=O)N2[C@H](c3ccc4c(c3)OCO4)c3[nH]c4ccccc4c3C[C@@H]2C1=O,inactive,,inactive,inactive,,,,inactive,inactive,inactive,,inactive,
CCCCCCCCOc1ccc(C(=O)O)cc1,inactive,,,inactive,,,,inactive,inactive,inactive,,inactive,
Cc1cc(O)ccc1O,,,inactive,inactive,,,,inactive,inactive,inactive,inactive,inactive,
CCCCC(CC)COP(=O)(O)O (stereo not given),inactive,,inactive,,,,,inactive,inactive,inactive,,inactive,
CCOc1cccc(-n2cc(C(=O)N3CCN(c4cc(C(=O)O)c5ccccc5c4)CC3)nc2-c2ccc(C)cc2)c1,inactive,20.7 µM (active),,,,,,,inactive,inactive,,inactive,
OC[C@H]1O[C@@H](n2cnc3c(=S)nc[nH]c32)[C@H](O)[C@@H]1O,inactive,,inactive,inactive,,,,inactive,inactive,inactive,0.211 µM (active),inactive,
O=C(CCCN1CC=C(n2c(=O)[nH]c3ccccc32)CC1)c1ccc(F)cc1,inactive,,inactive,inactive,,,,inactive,inactive,inactive,inactive,inactive,
C/C=C\C/C=C/CCCCCCCCOC(C)=O,inactive,,inactive,inactive,,,,inactive,inactive,inactive,inactive,,
CC(=O)NC1(c2cccc(F)c2)CCN(CC[C@@]2(c3ccc(Cl)c(Cl)c3)CN(c3ccccc3)C(=O)CO2)CC1,inactive,,,inactive,,,,,inactive,inactive,,inactive,
CCCCCCCCC(CCCCCC)C(=O)O (stereo not given),inactive,,inactive,,,,,inactive,inactive,inactive,,,
O=C(O)CCc1nc(-c2ccccc2)c(-c2ccccc2)o1,inactive,inactive,,,,,,inactive,inactive,inactive,inactive,inactive,
CC1(C)O[C@@H]2C[C@H]3[C@@H]4C[C@H](F)C5=CC(=O)C=C[C@]5(C)[C@H]4[C@@H](O)C[C@]3(C)[C@]2(C(=O)CO)O1,,inactive,inactive,inactive,0.174% [at 18.6 µM] (inactive),-0.229% [at 18.6 µM] (inactive),-0.713% [at 18.6 µM] (inactive),,,,,,-0.107% [at 18.6 µM] (inactive)
O=C(OC(=O)c1ccccc1)c1ccccc1,inactive,inactive,,,,,,inactive,inactive,inactive,inactive,,
O=C1Cc2ccccc2N1c1c(Cl)cccc1Cl,inactive,,inactive,,,,,inactive,inactive,inactive,,inactive,
Cc1ccc2c(Br)cc(Br)c(O)c2n1,23.7 µM (active),,inactive,inactive,,,,inactive,inactive,inactive,23.7 µM (active),inactive,
Brc1cc(Br)c(Oc2cc(Br)c(Br)cc2Br)cc1Br,inactive,,inactive,inactive,,,,inactive,inactive,inactive,,,
O=C1c2ccccc2C(=O)C1c1nc2ccccc2c(Br)c1O,,inactive,inactive,inactive,,,,inactive,inactive,inactive,21.7 µM (active),inactive,
C=C(C)C(=O)OCCOCCOC(=O)C(=C)C,inactive,,,inactive,,,,inactive,inactive,inactive,inactive,,

SMILES,Potency [1],Potency [2],Potency [3],Potency [4],"fluorescence, relative to Rose Bengal [5]","fluorescence, % of triamterene [6]","fluorescence, % of fluorescent control [7]",outcome [8],Potency [6],outcome [7],Potency [9],outcome [5],"fluorescence, % of fluorescein control [8]"
O=[N+]([O-])c1ccc(O/N=C/c2cc(Br)c(O)c(Br)c2)c([N+](=O)[O-])c1,inactive,,24.2 µM (active),12.1 µM (active),,,,inactive,inactive,inactive,0.859 µM (active),inactive,
CCCC(C(=O)OCCN(CC)CC)(c1ccccc1)c1ccccc1,inactive,inactive,,,,,,inactive,inactive,inactive,,inactive,
O=C1C(=O)c2ccccc2C(O)=C1C1CCC(c2ccc(Cl)cc2)CC1 (stereo not given),inactive,,inactive,,,0.0437% [at 18.6 µM] (inactive),0.421% [at 18.6 µM] (inactive),,,,,,-0.0011% [at 18.6 µM] (inactive)
O=[N+]([O-])c1cc(C2CCCCC2)c(O)c([N+](=O)[O-])c1,inactive,,19.3 µM (active),0.343 µM (active),,,,,inactive,inactive,0.153 µM (active),inactive,
Cc1cc(=O)c2c(O)c3c(O)cc(=O)c4c3c3c(cc(O)c1c23)C(C)(C)C=4O,inactive,1.06 µM (active),,,,,,,inactive,inactive,0.473 µM (active),inactive,
NNC(=O)CP(=O)(c1ccccc1)c1ccccc1,inactive,inactive,,,,,,,inactive,inactive,,inactive,
CC(=O)N/N=C/c1ccc([N+](=O)[O-])o1,inactive,,inactive,,,,,inactive,inactive,inactive,,inactive,
c1ccc2sc(SN(C3CCCCC3)C3CCCCC3)nc2c1,inactive,,inactive,,,,,,inactive,inactive,,inactive,
CCOC(=O)OC(C)OC(=O)[C@@H]1N2C(=O)[C@@H](NC(=O)[C@H](N)c3ccccc3)[C@H]2SC1(C)C (stereo not given in full),inactive,,,inactive,-0.696% [at 18.6 µM] (inactive),0.659% [at 18.6 µM] (inactive),0.375% [at 18.6 µM] (inactive),,,,,,0.0265% [at 18.6 µM] (inactive)
CC1(C)[C@H](C(=O)O)N2C(=O)C[C@H]2S1(=O)=O,,,,inactive,,,,inactive,inactive,inactive,inactive,inactive,
COC(=O)C1=C(C)NC(C)=C(C(=O)O[C@@H]2CCCN(Cc3ccccc3)C2)[C@@H]1c1cccc([N+](=O)[O-])c1,inactive,inactive,,,,,,inactive,inactive,inactive,13.3 µM (active),,
Nc1nc2ccc([N+](=O)[O-])cc2s1,inactive,,,inactive,,,,,inactive,inactive,4.33 µM (active),inactive,
C/C=C/C=C/C=O,inactive,,,inactive,,,,,inactive,inactive,inactive,inactive,
CN1C(=O)c2ccccc2C1=O,,inactive,,inactive,,,,inactive,inactive,inactive,,inactive,
CCN(CC)CCNC(=O)COc1ccc(OC)cc1,inactive,inactive,,,,,,inactive,inactive,inactive,inactive,inactive,
O=C1c2ccccc2C(=O)N1CCc1noc(-c2ccc(CN3CCCCCC3)s2)n1,inactive,inactive,,,,,,inactive,inactive,inactive,,inactive,
O=c1cc(-c2ccccc2)oc2ccc3ccccc3c12,0.077 µM (active),,,24.3 µM (active),,,,inactive,inactive,inactive,8.63 µM (active),inactive,
C=CCc1ccccc1OCC(O)CNC(C)C (stereo not given),,inactive,inactive,inactive,,,,inactive,inactive,inactive,,inactive,
